Measured values as given in PubChem BioAssay AID1626 (SRMLSC, 2009).
Out of some 220,000 compounds screened, about 2,000 (0.91%) were called active. About 2% were inconclusive and are not listed. No stated cut-off is given here; in the data, inconclusive means inhibition above about 80% without an active follow-up result; inactive means below that; test concentration not stated here. Only a sample is shown. Results with a measured potency or affinity are listed apart.

experiment: M. tuberculosis H37Rv growth inhibitors, H37Rv strain (AID 1626); details: stronger effect = higher value, concentration not given here;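 further: bacteria incubated seven days before Alamar blue readout; 0% = bacteria only wells and 100% = bacteria with antibiotic wells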

SMILES | inhibition
CC(=O)Nc1ccc(NC(=O)/C=C/c2cccc(C(F)(F)F)c2)cc1 | 0.39% (inactive)
CCc1ccc2c(c1)C(c1ccncc1)=NNC(c1ccccc1)=N2 | 8.68% (inactive)
CCCC(=O)Nc1nnc(SCC(=O)Nc2ccc3c(c2)OCO3)s1 | 5.81% (inactive)
CN1CCN(C(=O)c2ccc(CSc3nc4ccncc4n3Cc3ccc(F)cc3)cc2)CC1 | -0.01% (inactive)
COc1ccc2nc(C)cc(C(=O)O)c2c1 | 0.85% (inactive)
O=C(COc1ccccc1)N1CCN(C/C=C/c2ccccc2)CC1 | -6.49% (inactive)
COc1ccccc1NC(=O)C(C)N1CCN(C/C=C/c2ccccc2)CC1 (configuration not stated) | 11.9% (inactive)
COc1ccc(C)cc1NC(=O)CN1CCN(C/C=C/c2ccccc2)CC1 | -3.7% (inactive)
O=C(CN1CCN(C/C=C/c2ccccc2)CC1)Nc1ccccc1C(=O)NC1CC1 | -0.65% (inactive)
O=C(CN1CCN(C/C=C/c2ccccc2)CC1)Nc1ccc(F)cc1F | -0.62% (inactive)
O=C(COc1ccc(Cl)cc1)N1CCN(C/C=C/c2ccccc2)CC1 | 0.36% (inactive)
Cc1n[nH]c(=O)nc1NCc1ccc(Cl)cc1 | 0.09% (inactive)
CC(C)(C)NC(=O)COC(=O)CCC(=O)c1ccc(F)cc1 | -0.61% (inactive)
Cc1ccc(/C=N/NC(=O)CNC(=O)c2ccc(S(=O)(=O)N(C)C)cc2)cc1 | -4.56% (inactive)
Cc1ccnc(NS(=O)(=O)c2ccc(NC(=O)/C=C/c3cccs3)cc2)n1 | 11.1% (inactive)
CCOC(=O)C1C(c2ccccc2)NC(=S)NC1(C)O (configuration not stated) | 1.27% (inactive)
COc1ccc(Nc2ncc(C(=O)O)c3ccccc23)cc1 | 5.05% (inactive)
Cc1cc2ccc(C)c(C)c2nc1SCC(=O)c1cccs1 | -3.91% (inactive)
Nc1nc(NCC2CCCO2)nc(NCC2CCCO2)c1[N+](=O)[O-] (configuration not stated) | -0.89% (inactive)
O=C(CCCCCN1C(=O)C2C3C=CC(C3)C2C1=O)Nc1nccs1 (configuration not stated) | -6.21% (inactive)
CCc1cccc(C)c1NC(=S)N1CCCCC1c1cccnc1 (configuration not stated) | 1.2% (inactive)
CC(C)COC(=O)C(C#N)c1nc2ccccc2nc1N1CCN(Cc2ccc3c(c2)OCO3)CC1 (configuration not stated) | 2.75% (inactive)
COC(=O)C(C#N)c1nc2ccccc2nc1N1CCN(Cc2ccc3c(c2)OCO3)CC1 (configuration not stated) | -4.28% (inactive)
CC(N=C1NC(C)(C)Cc2ccccc21)C(=O)O (configuration not stated) | -3.94% (inactive)
Cn1c(Cn2c(=O)sc3ccccc32)nnc1SCC(=O)NC1CCCC1 | -8.44% (inactive)
Cc1cc(C)n(C(=O)c2ccc([N+](=O)[O-])cc2N)n1 | -10.3% (inactive)
Cc1cc(C)n(C(=O)c2ccccc2[N+](=O)[O-])n1 | 6.43% (inactive)
